Shown is part of a subset that was picked to be rich in hits.
AMPAR-TARP mod: modulators of GluA2-stargazin AMPA receptor complexes, primary screen, cell-based, membrane potential dye | Voltage-dependent calcium channel gamma-2 subunit (Mus musculus) + Glutamate receptor 2 … | HEK293 GluA2+stargazin, membrane potential dye (FDSS), glutamate EC50; hits were called plate by plate, in both directions | calls only at 30 µM | hit rate 3.5% among 40,000;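 active = any of four per-well response measures lying three or more SD from its plate-wide compound average, in either direction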
GIRK2 activator: activators of NPY4-receptor-primed GIRK2 channels, summary, cell-based, HEK293, thallium flux | HEK293 GIRK2/NPY4 cells, thallium flux fluorescence | G protein-activated inward rectifier potassium channel 2 (Homo sapiens), P48051 | activation (% efficacy), % for hits at 37.5 µM | AID 1259324, 2017 | 34,000 tested, under 10 active;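 active = primary screen hit, no activity in plain HEK293 cells, and in GIRK2-only cells above 5% efficacy rising with concentration; inactive = the rest, including fluorescent compounds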;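 also: efficacy is normalized control-subtracted fluorescence 15 s after thallium addition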
Starred values were filed as active, the others as inactive; i = inactive; x = no result shown; + = active, no number.

SMILES | AMPAR-TARP mod | GIRK2 activator
Cc1cc(C(=O)Nc2sc3c(c2C#N)CCN(Cc2ccccc2)C3)on1 | x | i
Cc1c(C)n2c3c(=O)n(CC(N)=O)c(=O)n(C)c3nc2n1CCCn1ccnc1 | + | i
COc1ccc(-c2nnc3ccc(OCCNC(=O)c4ccccc4Cl)nn23)cc1 | i | i
COc1ccc(C(F)(F)F)cc1NC(=O)CCCn1nc(-c2cccs2)ccc1=O | x | i
CCCN(CCC)S(=O)(=O)c1ccc(C(=O)Nc2nnc(-c3cc(C)n(C)n3)o2)cc1 | i | i
COCCn1c(-c2ccc(F)cc2)nc2c(c(=O)c3ccccc3n2C)c1=O | i | x
Cc1c(Cl)ccc2sc(NCCCN(C)C)nc12 | i | i
CCOC(=O)N1CCc2c(sc(NC(=O)c3cc(C)n(CC)n3)c2C(N)=O)C1 | x | i
O=[N+]([O-])c1ccccc1S(=O)(=O)NCC1COC2(CCCCC2)O1 (centres undefined) | i | i
CCn1c(SCC(=O)NCc2ccco2)nc2nc(-c3ccccc3)ncc2c1=O | i | i
COc1ccc(-n2nc3c(c2NC(=O)C(=O)NCCC(C)C)CS(=O)(=O)C3)cc1 | i | i
O=C(NCCOc1ccc(F)cc1)c1ccccc1Cl | i | i
CC(C)CNC(=O)c1cc2c(=O)n(C)c(=O)n(C)c2s1 | i | i
O=C(C1c2ccccc2Oc2ccccc21)N1CCN(c2ccc(-c3ccncc3)nn2)CC1 | + | i
O=S(=O)(N1CCOCC1)n1nnc2ccccc21 | i | i
CCOc1ccc(-c2cc(=O)n(CC(=O)NC3CC3)cn2)cc1 | x | i
O=C(Nc1cccc(C(F)(F)F)c1)c1ccc(S(=O)(=O)N2CCCC2)o1 | i | i
CC(=O)N1CCN(c2ccnc3c2c(=O)n(CC(=O)NCCc2ccccc2)c(=O)n3C)CC1 | i | x
COC(=O)c1ccc(CSc2c(CC(C)C)cnc3c2c(=O)n(C)c(=O)n3C)o1 | i | x
Cc1nc2c(c(=O)c3ccccc3n2C)c(=O)n1-c1ccccc1 | i | x
CN1CCN(CC(O)COCCOc2ccc(Br)cc2)CC1 (centres undefined) | i | i
Cc1ccc([N+](=O)[O-])cc1S(=O)(=O)NC1CC(C)(C)NC(C)(C)C1 | + | x
O=C(CCCCn1c(=O)c2ccccc2n(CC(=O)NC2CCCCC2)c1=O)NCc1cccs1 | + | i
CC(C)N(CC#CCNS(=O)(=O)c1cc(F)ccc1F)C(C)C | i | x
Cc1cccc(N2C(=O)CC(c3cn(C)c4ccccc34)C2=O)c1 (centres undefined) | i | x
SMILES | AMPAR-TARP mod | GIRK2 activator
Cc1cc(-c2nnc(NC(=O)c3ccc(SC(C)C)cc3)o2)nn1C | i | i
Cc1nn2c(NCCN3CCOCC3)cc(C(C)C)nc2c1-c1ccccc1 | i | i
Cc1ccc(NC(=O)CCCOc2ccc(C)cc2)cc1 | i | i
COC(=O)c1ccsc1NC(=O)CC1Nc2cc(C)c(C)cc2NC1=O (centres undefined) | + | i
COc1ccc(N2C(=O)CN(CCc3cccs3)C3CS(=O)(=O)CC32)cc1 (centres undefined) | i | i
COc1ccc(-c2ccc(=O)n(CCNC(=O)c3ccc(S(=O)(=O)N(C)C)cc3)n2)cc1 | i | x
CSc1ccccc1NC(=O)C(=O)NCC1(c2cccs2)CCCC1 | x | i
COC(=O)N1CCC(CNS(=O)(=O)c2ccc3c(c2)CCCC3)CC1 | i | i
COc1cc(/C=C/C(=O)Nc2nnc(-c3ccn(C)n3)o2)cc(OC)c1OC | + | i
COc1ccccc1CNC(=O)C(=O)NCCC1CCCCN1S(=O)(=O)c1ccc(F)cc1 (centres undefined) | i | x
C=Cc1ccc(CN2C(=O)N(c3ccc(CC)cc3)C3CS(=O)(=O)CC32)cc1 (centres undefined) | + | x
CCOc1ccc(NC(=O)Cc2cc(-c3ccc(F)cc3)on2)cc1 | i | i
COCCNC(=O)C(=O)Nc1c2c(nn1-c1ccc(Cl)cc1)CS(=O)(=O)C2 | + | x
O=C(Nc1nnc(Cc2cccs2)o1)c1ccc(Cl)cc1 | i | i
CC(=O)OCCCCn1c(COc2ccccc2)nc2ccccc21 | + | i
COC(=O)C1=C(CS(=O)(=O)c2cc(Cl)ccc2OC)NC(=O)NC1c1ccccc1 (centres undefined) | + | i
C=CCNC(=O)CC1Nc2cc(C)c(C)cc2NC1=O (centres undefined) | x | i
COc1ccc(F)cc1S(=O)(=O)NCCC(O)C(C)(C)C (centres undefined) | + | i
Cn1c(=O)c2cc(C(=O)N3CCN(C(=O)c4ccco4)CC3)sc2n(C)c1=O | i | i
CCC(=O)N1CCN(c2ncnc3c2nnn3-c2cccc(OC)c2)CC1 | i | x
CN1CCN(c2ccc(N3CCN(C(=O)COc4ccccc4)CC3)nn2)CC1 | i | i
Cn1c(O)c(N=Nc2nc3c(c(=O)[nH]c(=O)n3C)n2CCCOc2ccccc2)c(=O)n(C)c1=O | i | x
O=S(=O)(NCC(O)c1ccc(C(F)(F)F)cc1)c1ccc(Br)s1 (centres undefined) | + | x
CCc1cc(CC)n(-c2nc3c(c(=O)n(CC(C)C)c(=O)n3C)n2CCOC)n1 | i | x
CCc1ccc(NC(=O)CSC2=NC(C)(C)Nc3ccccc32)cc1 | i | i
SMILES | AMPAR-TARP mod | GIRK2 activator
COCCN1CCC(CNC(=O)c2ccc(C(F)(F)F)cc2)CC1 | i | x
CCOc1ccc(C(=O)Nc2cccc(-c3cnc4n3CCC4)c2)cc1 | + | i
CC(=O)NC1C(O)C(O)C(CO)OC1n1nc(COc2ccc(Cl)cc2)n(C2CC2)c1=S (centres undefined) | x | i
COCCCNC(=O)C(=O)Nc1ccc([N+](=O)[O-])cc1 | + | x
COC(=O)c1ccc2c(=O)n(Cc3ccc(C(=O)NCCN4CCC(C)CC4)cc3)c(=S)[nH]c2c1 | i | i
O=C(CCN1CCCC1)N1N=C(c2cccs2)CC1c1cccs1 (centres undefined) | i | x
COc1ccc(Nc2nc(N3CCCC3)c3ccccc3n2)cc1 | + | x
O=C(CS(=O)(=O)c1ccccc1)N(CCN1CCOCC1)c1nc2c(Cl)cccc2s1 | i | i
COc1ccccc1NC(=O)c1ccc(=O)[nH]n1 | i | i
O=C(CCCS(=O)(=O)c1ccc(Cl)cc1)Nc1ccc([N+](=O)[O-])cc1 | + | x
COc1ccc(CCC(=O)NCCn2ncc3c(N4CCCCC4)ncnc32)cc1 | + | i
CCCCN1CC(c2nc3ccccc3n2Cc2cccc(Cl)c2)CC1=O (centres undefined) | + | x
Nc1c(C(=O)N2CCCC2)sc2nc(-c3ccco3)c3c(c12)CCCC3 | + | x
Cc1nnc(-c2ccc(NC(=O)c3ccc(OC(C)C)cc3)cc2)o1 | i | i
O=C(N1CCC(c2nnc(-c3ccc(F)cc3)o2)CC1)C1(c2cccs2)CCCC1 | + | i
CN1C(=O)Cc2cc(NC(=O)Nc3cccc(Cl)c3)ccc21 | + | i

Screening data deposited in PubChem BioAssay by several laboratories.
